Test results taken from PubChem BioAssay AID493231 (Broad Institute, 2011).
Results with a measured potency or affinity are listed apart. Active and inactive are the calls of the source. How the calls were made is not given here.

Each compound was assayed against Acyl-homoserine lactone acylase PvdQ (Pseudomonas aeruginosa (strain ATCC 15692 / DSM 22644 / CIP 104116 / JCM 14847 / LMG 12228 / 1C / PRS 101 / PAO1)) (UniProt Q9I194) (assay: PvdQ acylase enzyme activity blockers – biochemical, fluorescence, plate reader and imaging, cherry-picks, dose response (AID 493231;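 further: more negative values mean stronger inhibition of the acylase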)). Conditions: purified PvdQ acylase, fluorogenic substrate; series mostly up to 10 µM.
Acyl-homoserine lactone acylase PvdQ (Pseudomonas aeruginosa (strain ATCC 15692 / DSM 22644 / CIP 104116 / JCM 14847 / LMG 12228 / 1C / PRS 101 / PAO1)), sequence (Q9I194 whole entry, looked up): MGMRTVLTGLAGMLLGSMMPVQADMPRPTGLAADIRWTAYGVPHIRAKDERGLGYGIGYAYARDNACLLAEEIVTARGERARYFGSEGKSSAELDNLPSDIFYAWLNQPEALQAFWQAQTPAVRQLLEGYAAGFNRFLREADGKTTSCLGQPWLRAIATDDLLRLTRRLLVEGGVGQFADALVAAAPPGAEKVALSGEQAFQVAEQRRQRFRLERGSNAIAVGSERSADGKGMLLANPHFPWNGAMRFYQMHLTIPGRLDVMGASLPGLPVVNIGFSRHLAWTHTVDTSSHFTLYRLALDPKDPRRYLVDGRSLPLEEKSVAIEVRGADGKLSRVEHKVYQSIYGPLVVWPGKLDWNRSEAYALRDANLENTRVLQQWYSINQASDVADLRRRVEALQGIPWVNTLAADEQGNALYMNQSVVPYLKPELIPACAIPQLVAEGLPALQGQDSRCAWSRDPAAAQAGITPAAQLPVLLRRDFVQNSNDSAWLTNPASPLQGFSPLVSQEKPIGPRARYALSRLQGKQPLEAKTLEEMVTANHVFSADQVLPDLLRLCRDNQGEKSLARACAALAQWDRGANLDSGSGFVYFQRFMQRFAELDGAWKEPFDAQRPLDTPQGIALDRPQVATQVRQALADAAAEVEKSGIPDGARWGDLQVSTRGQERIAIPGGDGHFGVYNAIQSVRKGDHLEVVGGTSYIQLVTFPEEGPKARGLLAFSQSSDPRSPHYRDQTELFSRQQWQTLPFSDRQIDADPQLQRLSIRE

outcome, inactive:
O=C(Nc1cccc(NC(=O)c2sc3ccccc3c2Cl)c1)c1ccco1
O=C(N/N=C/c1cccnc1)C1CC1(c1ccccc1)c1ccccc1 (stereo unspecified)
O=C1N(c2ccccc2)C[C@@H]2C[C@@H](c3cc4ccccc4o3)N3CCC[C@@]123
Clc1ccc2nc(-c3ccc4c(c3)OCO4)cn2c1
Cc1cc(/C=C2\Cc3ccccc3C2=O)c(C)n1-c1ccccc1
CC(C)Cn1nc(C(=O)Nc2nnc(C3CC3)s2)c2ccccc2c1=O
CCC(=O)N1N=C(c2ccc(C)o2)CC1c1ccc(N(C)C)cc1 (stereo unspecified)
CC1CCCCC1NS(=O)(=O)c1ccc(S(=O)(=O)N2CCCC2)cc1 (stereo unspecified)
CN=C1S/C(=C\c2ccc(SC)cc2)C(=O)N1C
Cc1cc(=O)n2nc(N3CCCC(C(=O)N4CCOCC4)C3)sc2n1 (stereo unspecified)
O=C(/C=C/c1cccs1)Nc1ccncc1
O=C(CN1C(=O)C2C3C=CC(C4CC34)C2C1=O)Oc1ccccc1 (stereo unspecified)
O=c1oc(-c2ccc(F)cc2)nc2ccsc12
O=C(Cc1cccc(NC(=O)C2CCN(C(=O)C3CCCCC3)CC2)c1)Nc1cccc(C(=O)N2CCCCC2)c1
O=C(CCc1ccccc1)Nc1ccc2c(c1)OCO2
CC1CC(Nc2ccccc2)c2ccccc2N1C(=O)c1ccco1 (stereo unspecified)
C=CCNC(=S)NNC(=O)C(CC(C)C)CC(C)O (stereo unspecified)
CCOc1ccc(NC(=O)NCc2cccn2C)cc1
COC(=O)CNC(c1ccccc1)c1cc(C)ccc1NS(=O)(=O)c1ccc(C)cc1 (stereo unspecified)
COC(=O)c1ccccc1NC(=O)CN1CCC(NC(=O)c2ccc(C)cc2)CC1
COc1ccc(OCCSc2nc3ccccc3n2CCC(=O)O)cc1
COc1ccc(-c2nn(-c3ccccc3)cc2/C=C2/SC(=S)N(CCC(=O)O)C2=O)cc1
C=CCn1c(=O)/c(=C/c2ccc(C)o2)s/c1=C(/C#N)C(=O)c1ccccc1
COC(=O)C1CCN(C2CC(=O)N(c3cc(C)cc(C)c3)C2=O)CC1 (stereo unspecified)
Cn1c(=O)c2[nH]c(-c3ccccc3)c(O)c2n(C)c1=O
COc1ccc(OC2CCN(S(=O)(=O)c3ccc(OC)c(OC)c3)CC2)cc1
Cc1nc2ccc(S(=O)(=O)Nc3ccc(-c4nc5cccnc5s4)cc3)cc2s1
CC(=O)c1ccc(NC(=S)N2CCCC(CO)C2)cc1 (stereo unspecified)
O=C(NCC1CCCCC1)c1cc(Br)ccc1Cl
O=C(/C=C/c1ccc(Br)cc1)c1ccco1
O=C(CCc1c[nH]c2ccccc12)N/N=C/c1ccc2c(c1)OCO2
CCN1CCCC1CN(Cc1cc2ccc(C)cc2[nH]c1=O)C(=S)Nc1cccc(OC)c1 (stereo unspecified)
Cc1ccccc1NC(=O)Cn1nc(-c2ccccc2)nc1-c1ccccc1
CCOC(=O)c1cc(-c2cccc([N+](=O)[O-])c2)on1
O=C1CCCN=C(Nc2ccc(F)c(Cl)c2)S1
COc1ccc(C2NCCc3c2[nH]c2ccccc32)cc1COc1ccc(F)cc1 (stereo unspecified)
